# Reference: PubChem BioAssay (NCATS)
# A number with no mark means an inactive call. Inconclusive results are not listed. The list shows a part of the results. A call without a number means that no potency is given here. Calls of active or inactive are those of the source. Unless noted, the call rests on the fitted dose curve; in most records, active means well fitted inhibition curve with a large enough effect; inconclusive means small, poorly fitted or top-dose-only effect; inactive means flat fitted curve, though single readings scatter.
# Legend:
# [1] = qHTS Assay for Inhibitors of Fructose-1,6-bisphosphate Aldolase from Giardia Lamblia: Mammalian cellular toxicity (AID 2786);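 further: compound exposure lasted 48 h before reading; nearly all actives have a fitted effect of over 60% in size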; further: potency means the concentration at half of the fitted maximal effect
# Method in brief: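 CHO cells seeded at 250 cells/well with pin-tool-added compound, incubated 48 h at 37 °C, 5% CO2. Viability read as ATP content by ATPlite luminescence after 20 min.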
# [2] = target: Fructose-bisphosphate aldolase (Giardia intestinalis (strain ATCC 50803 / WB clone C6)) (UniProt A8B2U2); assay: qHTS Assay for Inhibitors of Fructose-1,6-bisphosphate Aldolase from Giardia Lamblia: Primary screen confirmation (AID 2787);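 further: aldolase product measured through coupled diaphorase step turning resazurin into fluorescent resorufin; nearly all actives have a fitted effect of over 45% in size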
# Fructose-bisphosphate aldolase (Giardia intestinalis (strain ATCC 50803 / WB clone C6)), sequence (A8B2U2 whole entry, looked up): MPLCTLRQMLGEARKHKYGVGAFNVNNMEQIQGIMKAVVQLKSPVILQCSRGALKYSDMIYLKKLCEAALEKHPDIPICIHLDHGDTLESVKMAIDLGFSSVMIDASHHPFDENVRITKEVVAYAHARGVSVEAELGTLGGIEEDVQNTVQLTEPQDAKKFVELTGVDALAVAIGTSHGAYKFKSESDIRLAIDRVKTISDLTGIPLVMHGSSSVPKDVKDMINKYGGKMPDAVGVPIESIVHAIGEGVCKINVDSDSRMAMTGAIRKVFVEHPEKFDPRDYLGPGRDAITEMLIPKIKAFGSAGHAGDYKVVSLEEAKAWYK
# Method in brief: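 Confirmation of primary hits by qHTS up to 57.5 uM final compound. Enzyme at 40 nM with 30 uM ZnCl2, 10 min RT pre-incubation, then substrate/coupling/resorufin-forming detection mix for 20 min before fluorescence read at 525/598 nm.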
# [3] = target: Fructose-bisphosphate aldolase A (Oryctolagus cuniculus) (UniProt P00883); assay: qHTS Assay for Inhibitors of Fructose-1,6-bisphosphate Aldolase from Giardia Lamblia: Rabbit FBPA Selectivity (AID 2794); further: nearly all actives have a fitted effect of over 60% in size
# Fructose-bisphosphate aldolase A (Oryctolagus cuniculus), sequence (P00883 whole entry, looked up): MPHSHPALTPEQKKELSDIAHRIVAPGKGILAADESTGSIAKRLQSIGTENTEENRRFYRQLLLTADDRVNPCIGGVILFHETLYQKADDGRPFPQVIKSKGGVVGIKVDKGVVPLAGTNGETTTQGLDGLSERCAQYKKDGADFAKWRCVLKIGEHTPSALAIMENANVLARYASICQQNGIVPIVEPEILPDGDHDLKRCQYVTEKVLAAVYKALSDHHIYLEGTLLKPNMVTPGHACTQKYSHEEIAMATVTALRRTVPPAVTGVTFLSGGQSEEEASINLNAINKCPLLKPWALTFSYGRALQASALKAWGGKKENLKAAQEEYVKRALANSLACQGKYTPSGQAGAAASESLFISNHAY
# Method in brief: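 AmpLite Red readout, ex/em 525/598 nm. Rabbit FBPA, GAP-linked coupling enzymes; 10 min cpd preincubation, then 20 min after substrate, both RT. Concentration-response up to 57.5 uM final.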
# [4] = qHTS Assay for Inhibitors of Fructose-1,6-bisphosphate Aldolase from Giardia Lamblia: Coupling assay counterscreen confirmation (AID 2795); further: nearly all actives have a fitted effect of over 55% in size
# Method in brief: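 Counterscreen, no aldolase: coupling enzyme reagent + cpd (up to 57.5 uM final), 10 min RT; add substrate + coupling system + AmpLite Red, 20 min RT; fluorescence ex 525/em 598 nm.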
# [5] = AP1 Signaling Pathway (AID 357; active means well fitted curve in either direction with a large enough effect, not every such curve was filed as active;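 further: ME-180 reporter cells stimulated with EGF at its EC50 level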); settings: ME-180 AP-1-bla reporter, EGF-induced, beta-lactamase ratio, 5 h; at 7.69 µM (top of the series) unless noted
# Method in brief: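 AP-1-bla ME-180 cells, Opti-MEM + 0.5% dialyzed FBS, plated overnight 37 °C. Cpd titration + EC50 EGF, 5 h 37 °C. CCF4 2.5 h RT; ex 405, em 460/530 ratio → %activity, AC50.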
# [6] = NFAT Signaling Pathway (AID 444; active means well fitted curve in either direction with a large enough effect, not every such curve was filed as active;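 further: carbachol stimulus at about its EC50 of 1 µM final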); settings: Jurkat NFAT-bla M1, carbachol, beta-lactamase ratio, 5 h; at 7.69 µM (top of the series) unless noted
# Method in brief: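 Jurkat cells with NFAT-driven β-lactamase reporter and co-expressed M1 receptor, stimulated with carbachol (final 1 uM, ~EC50), compound titration, 5 h at 37 °C. CCF4 loaded 1 h at RT; 460/530 nm ratio gave %activity and AC50.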
# [7] = Stat Signaling Pathway (AID 446; active means well fitted curve in either direction with a large enough effect, not every such curve was filed as active;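 further: ME-180 cervical cancer cells given 40 pM IL-6 alongside compound; SIE-controlled beta-lactamase reporter measured as 460/530 nm FRET emission ratio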); settings: ME-180 SIE beta-lactamase reporter, IL-6 stimulated, 5 h; at 7.69 µM (top of the series) unless noted
# Method in brief: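 Screening format detects activators and inhibitors alike: ME-180 SIE-bla cells stimulated at 40 pM IL-6 for 5 hrs with compound, then dual-emission beta-lactamase read at 405 nm excitation.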
# [8] = target: Glucocorticoid receptor (Homo sapiens) (UniProt P04150); assay: GR-GFP Redistribution (AID 450;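 active means compounds whose dose series gives a full or clear partial fitted curve of increased nuclear translocation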; further: potency means the concentration at half of the fitted maximal effect); settings: U2OS GR-GFP nuclear translocation, laser cytometry, 2 h
# Glucocorticoid receptor (Homo sapiens), sequence (P04150 whole entry, looked up, the tested form may be a part): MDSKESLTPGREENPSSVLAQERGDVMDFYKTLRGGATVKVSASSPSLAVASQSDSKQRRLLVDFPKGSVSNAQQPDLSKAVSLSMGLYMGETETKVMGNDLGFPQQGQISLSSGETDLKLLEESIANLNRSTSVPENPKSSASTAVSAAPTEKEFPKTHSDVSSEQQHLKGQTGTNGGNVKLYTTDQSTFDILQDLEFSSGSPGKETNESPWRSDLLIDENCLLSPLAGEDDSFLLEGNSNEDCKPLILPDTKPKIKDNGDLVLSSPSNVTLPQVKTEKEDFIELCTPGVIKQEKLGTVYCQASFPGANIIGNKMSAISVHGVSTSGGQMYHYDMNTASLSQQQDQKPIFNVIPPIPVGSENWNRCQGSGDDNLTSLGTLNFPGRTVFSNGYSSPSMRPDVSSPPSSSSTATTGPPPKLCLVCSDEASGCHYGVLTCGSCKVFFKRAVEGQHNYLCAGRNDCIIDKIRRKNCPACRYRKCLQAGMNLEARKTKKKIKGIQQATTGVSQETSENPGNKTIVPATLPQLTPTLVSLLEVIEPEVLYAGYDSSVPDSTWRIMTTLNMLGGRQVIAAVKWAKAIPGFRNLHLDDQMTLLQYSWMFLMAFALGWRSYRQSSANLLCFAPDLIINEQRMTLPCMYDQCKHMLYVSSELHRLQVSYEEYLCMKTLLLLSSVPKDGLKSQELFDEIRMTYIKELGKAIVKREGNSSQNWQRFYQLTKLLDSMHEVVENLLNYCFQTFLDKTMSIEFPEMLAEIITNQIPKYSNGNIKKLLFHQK
# [9] = target: Cytochrome P450 1A2 (Homo sapiens) (UniProt P05177); assay: p450-cyp1a2 (AID 410; calls by dose curve; further: potency means the concentration at half of the fitted maximal effect)
# Cytochrome P450 1A2 (Homo sapiens), sequence (P05177 whole entry, looked up): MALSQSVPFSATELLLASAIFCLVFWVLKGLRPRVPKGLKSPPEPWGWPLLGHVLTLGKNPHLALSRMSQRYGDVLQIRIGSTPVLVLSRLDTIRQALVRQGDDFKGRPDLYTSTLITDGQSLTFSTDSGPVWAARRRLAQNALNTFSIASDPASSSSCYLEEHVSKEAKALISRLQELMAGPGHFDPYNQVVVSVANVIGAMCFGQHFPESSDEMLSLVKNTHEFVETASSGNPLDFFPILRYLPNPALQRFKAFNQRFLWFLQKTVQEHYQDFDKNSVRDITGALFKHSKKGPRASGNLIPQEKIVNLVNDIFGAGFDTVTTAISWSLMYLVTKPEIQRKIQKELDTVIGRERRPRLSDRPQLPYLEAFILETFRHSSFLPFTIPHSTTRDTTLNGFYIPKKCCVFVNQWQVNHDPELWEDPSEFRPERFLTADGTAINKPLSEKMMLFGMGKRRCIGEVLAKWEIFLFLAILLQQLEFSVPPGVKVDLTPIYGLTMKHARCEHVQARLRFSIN
# Method in brief: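 Luminescent readout of luciferin formed from Luciferin-ME by human CYP1A2; data normalized against complete inhibition by 57 uM furafylline. Enzyme 20nM, substrate 100uM at Km, 100mM KPO4 buffer, 60 min reaction at room temperature.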
# [10] = target: Glucocorticoid receptor (Homo sapiens) (UniProt P04150); assay: GR-EFC Redistribution (AID 451; calls by dose curve; further: potency means the concentration at half of the fitted maximal effect); settings: CHO-K1 GR-EFC translocation, beta-gal luminescence, 2 h
# Method in brief: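 CHO-K1 cells expressing nuclear EA and GR-ED fragments of b-gal; compounds titrated up to 46 uM final, 2 h at 37 C. GR nuclear translocation read as complemented b-gal luminescence after 1 h RT detection.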
# [11] = target: Mitogen-activated protein kinase 10 (Mus musculus) (UniProt Q61831); assay: JNK3 AlphaScreen Assay (AID 530; active means well fitted curve in either direction with a large enough effect, not every such curve was filed as active;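 further: kinase came from lysate of stimulated human HepG2 cells; signal reports phosphorylation of biotinylated GST-cJun 1-79 at Ser73 with 10 µM ATP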)
# Method in brief: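 Pre-activated (IL-1β/TNFα) JNK3 in HepG2 lysates phosphorylates biotin-GST-cJun(1-79), 10 uM ATP; anti-phospho-cJun(Ser73) AlphaScreen read at room temperature, pH 7.6 Tris buffer. Compounds pre-incubated 15 min as titrations.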
# [12] = target: Ubiquitin carboxyl-terminal hydrolase 1 (Homo sapiens) (UniProt O94782); assay: Inhibitors of USP1/UAF1: Pilot qHTS (AID 504865);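 further: rhodamine fluorescence freed from ubiquitin-rhodamine substrate followed over time; top concentration of the series differs between compounds; nearly all actives have a fitted effect of over 35% in size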
# Ubiquitin carboxyl-terminal hydrolase 1 (Homo sapiens), sequence (O94782 whole entry, looked up): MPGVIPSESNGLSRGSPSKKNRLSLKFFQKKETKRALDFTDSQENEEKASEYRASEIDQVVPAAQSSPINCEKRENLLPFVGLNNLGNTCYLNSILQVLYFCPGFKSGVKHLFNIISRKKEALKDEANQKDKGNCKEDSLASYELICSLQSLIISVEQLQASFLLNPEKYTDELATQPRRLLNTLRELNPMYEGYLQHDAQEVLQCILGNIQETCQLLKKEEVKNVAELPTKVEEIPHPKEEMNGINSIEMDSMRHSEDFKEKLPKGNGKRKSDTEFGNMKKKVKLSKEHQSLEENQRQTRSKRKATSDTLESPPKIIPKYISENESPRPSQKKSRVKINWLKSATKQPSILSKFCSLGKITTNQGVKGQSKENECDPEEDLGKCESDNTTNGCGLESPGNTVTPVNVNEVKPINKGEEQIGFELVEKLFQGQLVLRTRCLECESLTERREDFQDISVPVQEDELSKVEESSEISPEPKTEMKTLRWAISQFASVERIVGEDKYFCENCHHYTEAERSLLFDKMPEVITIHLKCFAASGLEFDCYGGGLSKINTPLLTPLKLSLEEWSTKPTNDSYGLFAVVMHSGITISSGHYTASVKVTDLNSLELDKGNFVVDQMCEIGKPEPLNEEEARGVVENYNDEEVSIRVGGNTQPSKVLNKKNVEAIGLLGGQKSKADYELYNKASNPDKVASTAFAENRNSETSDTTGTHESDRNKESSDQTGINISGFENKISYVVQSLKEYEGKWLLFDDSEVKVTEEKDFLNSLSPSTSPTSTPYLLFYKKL
# Method in brief: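 Deubiquitinase activity followed as kinetic rhodamine fluorescence release from 150 nM Ub-Rho. 1 nM USP1/UAF1 with compound, after 15 min room-temperature preincubation, in HEPES pH 7.8 buffer containing TCEP, EDTA, BSA and Tween-20.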
# [13] = target: Lysosomal acid glucosylceramidase (Homo sapiens) (UniProt P04062); assay: Glucocerebrosidase-p2 (AID 348; in the data active means potency below about 10 µM; further: potency means the concentration at half of the fitted maximal effect); settings: purified GBA, blue fluorogenic substrate, 40 min
# Lysosomal acid glucosylceramidase (Homo sapiens), sequence (P04062 whole entry, looked up): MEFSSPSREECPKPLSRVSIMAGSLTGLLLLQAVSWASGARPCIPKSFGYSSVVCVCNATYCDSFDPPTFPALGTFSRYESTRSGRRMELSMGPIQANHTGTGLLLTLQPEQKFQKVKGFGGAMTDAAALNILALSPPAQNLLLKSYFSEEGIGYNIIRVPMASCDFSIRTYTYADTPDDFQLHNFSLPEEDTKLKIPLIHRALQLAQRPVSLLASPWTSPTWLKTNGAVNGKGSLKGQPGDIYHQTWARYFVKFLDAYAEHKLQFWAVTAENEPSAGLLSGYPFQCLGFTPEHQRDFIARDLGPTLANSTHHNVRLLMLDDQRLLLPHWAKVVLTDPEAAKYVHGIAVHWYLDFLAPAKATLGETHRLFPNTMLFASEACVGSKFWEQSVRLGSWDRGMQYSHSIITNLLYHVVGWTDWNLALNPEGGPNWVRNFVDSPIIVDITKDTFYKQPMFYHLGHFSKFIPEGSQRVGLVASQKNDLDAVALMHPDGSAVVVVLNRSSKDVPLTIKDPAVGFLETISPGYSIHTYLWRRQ
# Method in brief: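 Compounds titrated from 0.6 nM upwards against 0.2 nM enzyme in pH 5.9 citric acid/KH2PO4, taurocholate, tween-20; blue fluorogenic substrate 80 uM, 40 min room temperature, stopped and read Ex 365/Em 440 for AC50.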
# [14] = target: 3',5'-cyclic-AMP phosphodiesterase 4B (Homo sapiens) (UniProt Q07343); assay: qHTS Assay for Inhibitors of PDE-IV (AID 607; active means well fitted activation curve with a large enough effect in the main read-out, with a control signal flat, not every such curve was filed as active)
# 3',5'-cyclic-AMP phosphodiesterase 4B (Homo sapiens), sequence (Q07343 whole entry, looked up): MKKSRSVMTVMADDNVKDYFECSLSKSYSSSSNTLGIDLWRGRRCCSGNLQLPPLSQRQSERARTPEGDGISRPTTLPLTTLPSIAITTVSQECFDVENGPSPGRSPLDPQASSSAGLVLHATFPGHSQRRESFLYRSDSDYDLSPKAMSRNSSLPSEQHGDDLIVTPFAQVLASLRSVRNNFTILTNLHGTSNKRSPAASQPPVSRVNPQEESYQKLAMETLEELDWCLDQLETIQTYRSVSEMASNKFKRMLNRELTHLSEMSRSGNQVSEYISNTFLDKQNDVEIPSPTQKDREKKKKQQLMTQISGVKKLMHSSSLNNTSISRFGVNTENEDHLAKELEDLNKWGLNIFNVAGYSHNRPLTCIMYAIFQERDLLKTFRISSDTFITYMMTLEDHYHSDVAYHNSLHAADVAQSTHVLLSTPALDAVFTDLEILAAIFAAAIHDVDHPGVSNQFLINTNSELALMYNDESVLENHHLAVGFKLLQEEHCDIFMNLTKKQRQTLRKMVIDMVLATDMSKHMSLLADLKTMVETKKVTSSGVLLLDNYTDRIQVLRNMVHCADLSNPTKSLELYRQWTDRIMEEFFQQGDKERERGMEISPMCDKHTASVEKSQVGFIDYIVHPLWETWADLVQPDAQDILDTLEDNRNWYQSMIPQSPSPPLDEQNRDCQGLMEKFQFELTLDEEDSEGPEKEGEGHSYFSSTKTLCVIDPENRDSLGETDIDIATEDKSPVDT
# Method in brief: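 The readout is membrane depolarisation from a cAMP-sensing CNG channel, detected with a potential dye at ex 535/em 590. Cells were HEK293-derived (endogenous PDE-IV) at 1000 cells/well, titrated up to 22.9 uM final.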
smiles,measurement,setting,value
O=[N+]([O-])c1ccc2nc(-c3ccccn3)[nH]c2c1,Potency,[1],25.1 µM (active)
same,outcome,[2],inactive
same,outcome,[3],inactive
O=C(CN1C(=O)COc2ccccc21)Nc1ccc(F)cc1,Potency,[1],inactive
O=C(NC(=S)Nc1ncccn1)c1ccccc1Br,outcome,[2],inactive
same,outcome,[3],inactive
O=C(O)Cn1c(Cc2ccccc2)nc2ccccc21,outcome,[2],inactive
same,outcome,[4],inactive
COc1ccc(C(=O)NC(=S)N2CCCCC2c2cccnc2)cc1OC (stereo not drawn),outcome,[2],inactive
same,outcome,[4],inactive
COc1ccc(N=Nc2c(-c3ccc(OC)cc3)[nH]oc2=O)cc1,Potency,[1],inactive
same,outcome,[2],inactive
same,outcome,[4],inactive
Cc1cccc(-c2nnc(SCC(=O)O)n2Cc2ccccc2)c1,Potency,[1],inactive
same,outcome,[3],inactive
CCN1CCc2c(C#N)c(NCc3ccccc3)nc(NCCO)c2C1,"activity change, negative = inhibition",[5],-9.55% [at 17.2 µM]
same,"activity change, negative = inhibition",[6],-11% [at 17.2 µM]
same,"activity, negative = inhibition",[7],-0.118% [at 17.2 µM]
same,Potency,[8],> 20.6 µM
same,Potency,[1],inactive
Oc1ccc2ccccc2c1N=Nc1nccs1,Potency,[1],10 µM (active)
same,outcome,[3],inactive
same,outcome,[4],inactive
C=CCNC(=S)/N=c1/ccccn1Cc1ccccc1,Potency,[1],inactive
COc1ccc(OC)c(Nc2nc(-c3ccc(O)c(O)c3)cs2)c1,Potency,[1],inactive
same,outcome,[4],inactive
Cc1cccc(C)c1OCCN1CCOCC1,outcome,[3],inactive
CCN(CC(=O)Nc1ccc(S(=O)(=O)N2CCCC2)cc1)CC(=O)Nc1cccc(OC)c1,Potency,[1],inactive
same,outcome,[2],inactive
C=CCc1cc(C)ccc1OCCCn1ccnc1,outcome,[2],inactive
same,outcome,[3],inactive
same,outcome,[4],inactive
O=C1CCCN1CCCNC(=S)Nc1ccc(F)c(Cl)c1,Potency,[1],inactive
same,outcome,[2],inactive
CNC(=S)N/N=C/c1ccc(N2CCOCC2)s1,outcome,[3],inactive
CC(C)(c1ccccc1)c1ccc(OCCN2CCCC2)cc1,Potency,[1],inactive
same,outcome,[3],inactive
same,outcome,[4],inactive
O=C(CSc1cccc[n+]1[O-])c1ccc(-c2ccccc2)cc1,Potency,[1],inactive
same,outcome,[4],inactive
Cc1ccc(S(=O)(=O)NNC(=S)NC(C)(C)C)cc1,Potency,[1],inactive
same,outcome,[2],inactive
CN(C)CCOc1ccc(Cl)cc1C(C)(C)C,outcome,[2],inactive
CCS(=O)(=O)c1cc([N+](=O)[O-])c(Sc2ccccc2N)s1,Potency,[1],inactive
C/C(=N\NC(N)=S)c1cccnc1,outcome,[2],inactive
COc1ccc(Cl)cc1C(=O)NNC(=O)c1nc2nc(C)cc(C)n2n1,outcome,[3],inactive
O=C(Nc1nnc(-c2ccco2)o1)c1ccc(S(=O)(=O)N2CCOCC2)cc1,outcome,[2],inactive
COc1ccc(CN2CCN(Cc3ccc(OC)c(OC)c3OC)CC2)cc1,Potency,[1],inactive
same,outcome,[2],inactive
O=C(N/N=C/c1ccccn1)c1cccnc1,Potency,[1],inactive
same,outcome,[2],inactive
same,outcome,[4],inactive
CC[C@@H](CO)Nc1nc(NCc2ccccc2)c2ncn(C(C)C)c2n1,Potency,[9],12.6 µM (active)
same,Potency,[8],> 46 µM
same,Potency,[10],> 46 µM
same,Potency,[11],inactive
same,Potency,[12],inactive
Cn1c(=O)[nH]c(=O)c2c1[nH]c(=S)n2Cc1ccccc1,Potency,[1],inactive
same,outcome,[3],inactive
same,outcome,[4],inactive
Cc1nc(N2CCOCC2)sc1C(=O)NN,Potency,[1],inactive
CSc1n[nH]c(=S)n1N,outcome,[3],inactive
O=C(CN1CCN(Cc2ccccc2)CC1)Nc1ccc(F)c(F)c1,outcome,[3],inactive
COc1cc(CN2CCN(Cc3ccc(C)cc3)CC2)c([N+](=O)[O-])cc1OC,outcome,[3],inactive
CN1CCCc2cc(C#N)c(=O)[nH]c21,outcome,[3],inactive
COCCN(C(=S)Nc1ccccc1OC)C1CCN(C(C)C)CC1,outcome,[2],inactive
CC(=O)NC1CCN(CC(=O)Nc2nccs2)CC1,Potency,[1],inactive
same,outcome,[2],inactive
same,outcome,[4],inactive
O=NN(Cc1ccc(Cl)cc1)[C@@H](C(=O)O)c1ccccc1,Potency,[13],> 11.4 µM
same,"activity change, negative = inhibition",[5],15.1%
same,Potency,[9],5.01 µM (active)
same,"activity change, negative = inhibition",[6],-4.59%
same,"activity, negative = inhibition",[7],0.591%
same,Potency,[8],> 46 µM
same,Potency,[10],> 9.22 µM
same,Potency,[11],inactive
same,Potency,[14],inactive
O=C(Nc1ccccc1Cl)O/N=C(/c1ccccc1)c1ccccn1,outcome,[4],inactive
O=c1nc(N/N=C/c2ccco2)cn[nH]1,outcome,[4],inactive
COc1ccc(/C=N\NC(=O)O)cc1,Potency,[13],> 11.4 µM
same,"activity change, negative = inhibition",[5],7.79%
same,Potency,[9],0.501 µM (active)
same,"activity change, negative = inhibition",[6],19.9%
same,"activity, negative = inhibition",[7],7.25%
same,Potency,[8],> 46 µM
same,Potency,[10],> 9.22 µM
same,Potency,[11],inactive
C1CCN(CC[C@@H]2CCCCN2)CC1,Potency,[13],> 11.4 µM
same,"activity change, negative = inhibition",[5],12.5%
same,Potency,[9],inactive
same,"activity change, negative = inhibition",[6],8.93%
same,"activity, negative = inhibition",[7],-0.348%
same,Potency,[8],> 46 µM
same,Potency,[10],> 9.22 µM
same,Potency,[11],inactive
same,Potency,[14],inactive
Cc1c(C)c(C)c(CC2(C)CSC2)c(CC2(C)CSC2)c1C,Potency,[13],> 11.4 µM
same,"activity change, negative = inhibition",[5],10.3%
same,Potency,[9],inactive
same,"activity change, negative = inhibition",[6],0.756%
same,"activity, negative = inhibition",[7],6.86%
same,Potency,[8],> 46 µM
same,Potency,[10],> 9.22 µM
same,Potency,[11],inactive
CN(N=O)c1ccc(/C=C\c2ccnc3ccccc23)cc1,Potency,[13],> 11.4 µM
same,"activity change, negative = inhibition",[5],-0.154%
same,Potency,[9],0.158 µM (active)
same,"activity change, negative = inhibition",[6],7.28%
same,"activity, negative = inhibition",[7],-0.754%
same,Potency,[8],> 46 µM
same,Potency,[10],> 9.22 µM
same,Potency,[11],inactive
CN(C)Cc1ccccc1-c1ccc2ncnc(NC3CCNCC3)c2c1,Potency,[13],> 11.4 µM
same,"activity change, negative = inhibition",[5],20.2%
same,Potency,[9],inactive
same,"activity change, negative = inhibition",[6],-12.2%
same,"activity, negative = inhibition",[7],-2.13%
same,Potency,[8],> 46 µM
same,Potency,[10],> 46 µM
same,Potency,[11],inactive
same,Potency,[14],inactive
same,Potency,[12],inactive
